Measured values taken from ChEMBL document CHEMBL4513216, “Probing the Open Global Health Chemical Diversity Library for Multistage-Active Starting Points for Next-Generation Antimalarials” (ACS Infect Dis, 2020).
Hit rate of the full screen: of about 69,000 compounds, about 8,600 (12%) showed an effect of 50% or more. Shown is part of a subset that was picked to be rich in strong results.

Test system: Plasmodium berghei
Assay: Screen against P. berghei liver stage (PbLuc), transformed with Luciferase, at 10uM
Assay type: functional, HepG2
Conditions: tested at 10 uM

Row | Structure (SMILES) | INHIBITION [%]
1 | CNS(=O)(=O)c1c(C)sc2ccccc12 | -77.9
2 | c1cc2ccc(N3CCN(Cc4ccc5c(c4)OCO5)CC3)nc2[nH]1 | 44.7
3 | CC(C)(C)c1noc(-c2ccnc(-n3cnc(C(=O)O)c3)c2)n1 | -6.73
4 | Cc1cccc(NC(=O)C2CCc3ccccc3N2)c1 (configuration not stated) | -71.7
5 | CN(Cc1ccc2c(c1)OCCO2)c1ncc(S(N)(=O)=O)s1 | 54.4
6 | Cn1cc(CN2CCc3ncnc(N4CCCC4)c3CC2)cn1 | 30.5
7 | Cc1ccc(CN2CC[C@@H](NC(=O)c3cccnc3)[C@H](O)C2)s1 | -10.9
8 | CCN(Cc1ccncc1)S(C)(=O)=O | 14.3
9 | COc1ccc(OC)c(C2c3c(n[nH]c3C)N=C3COC(=O)C32)c1 (configuration not stated) | -15
10 | COc1ccc([C@@H]2CN(Cc3cccnc3N)C[C@H]2NC(C)=O)cc1 | 23.9
11 | CCc1ccc(CN2CCN(c3ccc(C#N)cc3)C(=O)C2)nc1 | 62.4
12 | COc1ccc(-c2cn(CCn3c(C)cc(C)nc3=O)nn2)cn1 | 51.4
13 | COc1ccccc1N1CCN(C(=O)COc2c(C)occc2=O)CC1 | 1.04
14 | COc1ccccc1N1CCC(CNCc2cccc(O)c2)C1 (configuration not stated) | 37.5
15 | NS(=O)(=O)CCNC(=O)c1nnn(-c2ccccc2)c1C1CC1 | 56.8
16 | c1ccc(NC[C@@H]2CCC[C@@H]3CN(Cc4cccnc4)C[C@@H]32)nc1 | 32.2
17 | CC1N(C)C(=O)COC12CCN(Cc1ccsc1)CC2 (configuration not stated) | 63
18 | Cc1sc(CN)nc1-c1ccccc1 | 6.54
19 | O=C(c1cocn1)N1C[C@H]2CCC[C@@]2(COCc2cccnc2)C1 | 9.63
20 | COCCOCC1(CNC(=O)c2ccc(OC)cc2)C[C@@H](O)[C@@H](O)C1 (some centres not stated) | 50.6
21 | CC(=O)c1ccc(CNC(=O)c2cc(C#N)cn2C)nc1C | 12
22 | COC(=O)c1cccn1C1CCN(CC(=O)NC2CCCCC2)CC1 | 43.7

Row | Structure (SMILES) | INHIBITION [%]
23 | Cc1nc(N2CCCC2)nc2c1CCN(C(=O)CC1CCCC1)CC2 | -10.3
24 | CN(c1ncc(C(=O)NCc2ccccc2)c(N)n1)C1CCCCC1 | 63.6
25 | CN1CCN(C(=O)[C@@H]2C[C@@H]3CCN(c4cccc(F)c4)C[C@H]3O2)CC1 | 23.3
26 | CC(=O)NCc1cc2n(n1)CCN(Cc1cccc(CCN)c1)C2 | -7.53
27 | O=C(CC1CC1)N1CCC(O)(CN2CCN(c3ccccc3)CC2)C1 (configuration not stated) | 17.4
28 | OCCC1CN(c2ncnc3[nH]cnc23)CCN1Cc1ccccc1 (configuration not stated) | 62.4
29 | Cn1cnc2c1CCN(CC(O)c1ccc(S(C)(=O)=O)cc1)C2 (configuration not stated) | 57.6
30 | COc1ncccc1CN1CCC2(CC1)COCCN2C | 70.4
31 | CC(NC(=O)NCc1cc[nH]n1)c1ccc2c(c1)CCC(=O)N2 (configuration not stated) | 51.2
32 | CC(=O)N1CCN(C(=O)c2ccc(-c3cccc(C)c3)[nH]c2=O)CC1 | 35.7
33 | Cc1nn(CCC(=O)NC2CCCOC2)c(C)c1C (configuration not stated) | 3.35
34 | COc1ccccc1CNc1ncnc2c1NC(=O)CN2 | -79.3
35 | CCc1ncncc1C(=O)NCCNS(=O)(=O)c1ccccc1 | -118
36 | COCCC(=O)N1CC2(CCN(Cc3ccncc3)CC2)C1 | 47.4
37 | Cc1c(C2CCCN(C(=O)OC(C)(C)C)C2)n2c(nc1=O)CCC2 (configuration not stated) | 13.5
38 | CC(=O)N1C[C@H](c2cc(O)nc(C)n2)[C@@H](c2ccccc2F)C1 | 12.45
39 | Cn1ccnc1CN1CCC2(COCCN(Cc3ccsc3)C2)C1 (configuration not stated) | 25.1
40 | CCSCc1cccc(NCc2cccnc2)c1 | 61.6
41 | O=C(CCc1nnc(-c2ccsc2)o1)NCC1CCN(C2CC2)C1 (configuration not stated) | -6.04
42 | COCCCNC(=O)CCn1ncc2c(Cl)cccc21 | 20.9
43 | CCOCCSc1nnc(-c2cn(CC)nc2OCC)n1C | 1.95
44 | Cc1cc(C(F)F)nn1C(C)C(=O)NCc1ncc[nH]1 (configuration not stated) | -1.21

Row | Structure (SMILES) | INHIBITION [%]
45 | CN(C)C(=O)C1CCC2(CCN(C(=O)Nc3ccc(F)cc3)CC2)O1 (configuration not stated) | 31.2
46 | OC1(CN2CCCCC2)CCN(c2cc(C(F)(F)F)ccn2)C1 (configuration not stated) | 33.9
47 | Cc1cc(C)nc(C2CCCN2C(=O)c2coc(C)n2)n1 (configuration not stated) | 20.2
48 | Cc1nc(CN(C)C2CCN(Cc3cccc(F)c3)C2)no1 (configuration not stated) | 17.5
49 | O=C([C@@H]1CSCN1)N1CCC2(CC1)CNCc1ccccc12 | 27.5
50 | CCCS(=O)(=O)N1CCN(c2ccnc(N3CCCC3)n2)CC1 | 30.1
51 | Cc1cnn(CCNCC(=O)NC(C)c2ccc3c(c2)OCCO3)c1 (configuration not stated) | 8.64
52 | COCCOc1ccc(NC(=O)N2CCOC(C(N)=O)C2)cc1F (configuration not stated) | 15.9
53 | Cc1ccccc1NCc1nc2n(n1)CCCCC2 | 34.2
54 | Cc1ccc2nc(CN3CCCCC3C(=O)N3CCOCC3)cn2c1 (configuration not stated) | 20
55 | COC(=O)C(NC(=O)C1CCCC1)c1cc(F)ccc1F (configuration not stated) | 29.4
56 | COCc1cc(N2CCN(Cc3ccncc3)CC2)n2nccc2n1 | 48.5
57 | CCn1cc2c(n1)CN(Cc1ccc(F)cc1)CC2COCC1CC1 (configuration not stated) | 70.7
58 | Cc1ccc(CN2CCOC3(COCCN(C(C)C)C3)C2)o1 (configuration not stated) | 43
59 | Cc1noc(C(C)N2CCN(c3ccc(C#N)cn3)CC2)n1 (configuration not stated) | -5.78
60 | CCn1cc(CN2CCc3nc(-c4ccccn4)nc(O)c3C2)cn1 | 1.5
61 | CC(=O)N1[C@H](CN(C)C)C[C@@H]2CN(C(=O)c3cnc(C)cn3)CC[C@@H]21 | -50.4
62 | Cc1ccc(C2CSCCN2C(=O)c2ccoc2C)o1 (configuration not stated) | 13.3
63 | COc1cccc(-n2cc(-c3ccnc(N[C@@H](CO)C(C)C)n3)cn2)c1 | -95.7
64 | CCC(=O)N1CCN(c2ncnc3cc4c(cc23)OCCO4)CC1 | 41.6
65 | Cc1ncccc1Oc1ncnc(N2CCC(O)(CO)CC2)c1C | -6.03
66 | CN(Cc1csc(-c2ccccc2)n1)Cc1ncccc1C(=O)O | 25.5

Row | Structure (SMILES) | INHIBITION [%]
67 | CCOCCC1(CNC(=O)c2ccncc2Cl)CCC1 | 20.4
68 | CC(C)N1CCC(C(=O)N(C)CC(=O)c2ccc(O)cc2)CC1 | 23.6
69 | Cc1cnc(N2CCC3(CC2)COCCN(C(C)C)C3)nc1 | 12.2
70 | CN(C)c1nccc(N2CCO[C@H]3CN(Cc4ccsc4)C[C@H]32)n1 | 65.1
71 | CCc1ncc(CN2CCC(Oc3ccccc3OC)CC2)cn1 | -40
72 | O=C(Nc1ccc2c(c1)OCO2)N1CCN(CCn2cccn2)CC1 | 42.8
73 | O=C(Cn1ccc(=O)cc1)N1C[C@@H]2CC[C@H]1CN(c1ncccn1)C2 | 15.3
74 | Cc1ncc(CNC(C)(C)CO)c2cc(C(=O)c3ccc(Br)cc3)oc12 | 65.3
75 | CCC(O)CN1CCN(C(=O)c2ccn(C)c(=O)c2)CC1 (configuration not stated) | 13.3
76 | COC(C)(C)CC(C)NCc1cc(-c2ccco2)on1 (configuration not stated) | 29.2
77 | O=C(CN1CCCCC1)Nc1cc(C(F)(F)F)ccc1-n1cccc1 | 9
78 | Cc1ncc(CN(C)C(=O)Nc2cccc(CN3CCOC3=O)c2)s1 | 52.8
79 | O=C(NC1CCC1)[C@@H]1CCO[C@@H]2CCN(CCc3ccccc3)C[C@H]21 | 53.5
80 | CC1CCN(Cc2c(C(C)C)[nH]c3ncccc23)CC1 | 8.12
81 | CCc1cn[nH]c1C1CCN(c2cc(C)c3cccc(OC)c3n2)CC1 | 42.7
82 | COCCN1C(=O)C[C@@H]2[C@H]1CCN2C(=O)c1ccc[nH]1 | -14.4
83 | Cc1cc(N2CCC3(CCCN(CCO)C3=O)C2)nc2cc(Cl)ccc12 (configuration not stated) | 16.1
84 | Cn1cnc(-c2nc(C(=O)NCC3CCCO3)c3ccccn23)c1 (configuration not stated) | 4.08
85 | CCc1ccc(CN2C[C@@H](C)C3(CCN(CC(=O)N(C)C)C3=O)C2)o1 (some centres not stated) | 21.1
86 | COc1cc(C)nc(N2CCN(C(=O)CCc3ccncc3)CC2)n1 | 7.18
87 | COC(=O)C(C)(C)NC(=O)C1CC(=O)N(C2CC2)C1 (configuration not stated) | 84.1
88 | CC(C(=O)Nc1ccccn1)n1ccc(C(F)(F)F)n1 (configuration not stated) | 11

Row | Structure (SMILES) | INHIBITION [%]
89 | O=C(CNc1ccc(OC2CCOC2)cc1)NCc1ccc(F)cc1 (configuration not stated) | -68.6
90 | O=C(NCc1nn(-c2ccccc2)c2c1CCC2)C1CC1 | 59.55
91 | Cc1cc(C)c2cc(C(=O)N3CCNC(=O)C3)[nH]c2c1 | 14.3
92 | CCNC(=O)NCc1nn(CCN2CCCC2)c(=O)c2ccccc12 | 47.7
93 | Cn1nc2c(cc1=O)CN(Cc1coc(-c3cccc(F)c3)n1)CC2 | 9.54
94 | CN(C)C(CNC(=O)c1ccnc(-n2cncn2)c1)c1ccccc1 (configuration not stated) | 9.34
95 | CN(Cc1noc(C2CC2)n1)C1CCN(CCn2cc(C#N)cn2)C1 (configuration not stated) | 37.4
96 | Cn1nccc1CCC(=O)N1CCCC(c2cnccn2)C1 (configuration not stated) | 25.6
97 | CC(CN1CCCC1=O)NC(=O)NCc1ccccc1-n1cccn1 (configuration not stated) | 48.6
98 | O=C(NC[C@@H]1CCCO1)c1ccc(S(=O)(=O)N[C@@H]2CCNC2)cc1 | 2.55
99 | CN(C)C(=O)N1CCC(c2nc3ccc(-c4ccccc4)cn3n2)CC1 | 65.3
100 | Cc1ccc2cc(C(=O)N3CCS(=O)(=O)CC3)[nH]c2c1 | 53.6
101 | CC(C)(C(=O)N1CCC(CS(N)(=O)=O)CC1)c1ccccc1F | 17.9
102 | CNc1nc(C(=O)N2CCn3nc(C(=O)OC)cc3C2)cs1 | 9.16
103 | O=C(NC[C@]12COC[C@H]1CN(Cc1nccs1)C2)c1ccsc1 | 7.31
104 | CC(C)c1noc(C(C)N2CCN(Cc3noc(C(C)(C)C)n3)CC2)n1 (configuration not stated) | -35.7
105 | Cc1cc(CSC2CCCN(c3cnn(C)c3)C2=O)no1 (configuration not stated) | 30.5
106 | CCc1cc(CN(C)Cc2nc(-c3sccc3C)oc2C)on1 | 1.37
107 | CCC(CNC(=O)CCn1cncn1)N1CCc2ccccc2C1 (configuration not stated) | -19.5
